According to PubChem BioAssay AID463173 (ICCB-Longwood Screening Facility, Harvard Medical School, 2010):
In all, about 52,000 compounds went through this assay and about 4,300 (8.3%) were called active. No stated cut-off is given here; in the data, active means survival mostly below about 52% (no sharp cut-off); inactive means mostly above about 56%. Shown is part of a subset that was picked to be rich in actives.

The compounds below were run on DeltatarO mutant (assay: S. aureus survival, RN4220 and DeltatarO strains – OD600, teichoic acid synthesis inhibitors, primary screen (AID 463173)). Details: S. aureus RN4220 wild type/DeltatarO growth, OD600, 18 h, active compounds read low, screened at 18.75 µg/mL (by protocol).

Compound | survival
COc1ccccc1N1CCN(C(=O)c2cn(C)c3ccc(S(=O)(=O)N(C)C4CCCCC4)cc3c2=O)CC1 | 83% (inactive)
OCCNc1nc(-c2cccnc2)nc2ccccc12 | 93% (inactive)
Cc1ccc(-c2nnc(NC3CCCC3)s2)cc1 | 76% (inactive)
Cc1ccccc1CNCCSc1nnnn1C | 84% (inactive)
CCN1C(=O)C2C(c3ccc(OC)cc3)NC(CC)(C(=O)OC)C2C1=O (stereo not drawn) | 56% (inactive)
CCOC(=O)c1c(C)[nH]c(CCC(=O)NCc2ccc(F)cc2)c1C | 89% (inactive)
CCCCCc1nn2cc(-c3ccccc3)nc2s1 | 105% (inactive)
COc1cccc(/C=C/c2nc(C#N)c(NC3CCCCC3)o2)c1 | 69% (inactive)
N#CC1=C(N)N(c2ccc(Cl)cc2)C2=C(C(=O)CCC2)C1c1cc(CN2CCOCC2)cs1 (stereo not drawn) | 59% (inactive)
COc1c(C)cc(Br)cc1C(=O)Nc1ccc(-c2nc3ncccc3o2)cc1 | 50% (inactive)
O=c1ccn2c(n1)OC1C(O)C(CO)OC12 (stereo not drawn) | 83% (inactive)
Cc1nc(SCC(=O)OCN2C(=O)c3ccccc3C2=O)n[nH]1 | 80% (inactive)
CCOC(=O)c1c(C)[nH]c(CCC(=O)NC(C)c2ccccc2)c1C (stereo not drawn) | 94% (inactive)
COc1ccc(N2CCN(C(=O)Cc3coc4ccc(C)cc34)CC2)cc1 | 105% (inactive)
CCOC(=O)c1c(Nc2cccc(O)c2)nnc(-c2ccccc2)c1-c1ccccc1 | 31% (active)
CCOc1ccccc1CNC(=O)c1nc(-c2ccc(Cl)cc2)n2c1CCCCC2 | 67% (inactive)
Cc1ccc(Nc2nc(N)nc(CSc3nccn3C)n2)cc1 | 93% (inactive)
Cc1ccc2c(c1)CC(C)N2S(=O)(=O)c1nnc(NC(=O)CC(C)C)s1 (stereo not drawn) | 59% (inactive)
CCc1ccc(NC(=O)N2CC=C(c3c[nH]c4ccccc34)CC2)cc1 | 39% (active)
COc1ccc(Cn2ccn(Cc3cccc(Cl)c3)c(=O)c2=O)cc1 | 112% (inactive)
CC(=O)N1CCN(CCN2C(=O)C3C4c5ccccc5C(c5ccccc54)C3C2=O)CC1 (stereo not drawn) | 94% (inactive)
Cc1cccc(CS(=O)(=O)c2ncc(Cl)c(C(=O)Nc3nnc(C(C)C)s3)n2)c1 | 28% (active)
CCC1CCCCN1C(=O)CSc1n[nH]c(-c2ccccc2Cl)n1 (stereo not drawn) | 102% (inactive)
